From PubChem BioAssay come the findings set out here.

Test [1] in a line: inhibitors of CD8+ T cell-vesicle binding, pilot screen, LFA-1/ICAM-1 modulator project, MLPCN validation set, flow cytometry (AID 2523;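 active = response below a set limit, under 55% cells CD8-positive and vesicle-bound, and CD8 cells' 90th-percentile brightness under 279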;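 as to vesicle binding response: mean PE anti-B7-1 fluorescence of CD8+ cells relative to row control; 100% = QL9-loaded vesicles with DMSO vehicle in the same plate row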). Conditions: 2C mouse CD8+ T cells, at 7 µM, stronger effect = lower value; double positive events: measured here: CD8+/vesicle+ event percentage. In general terms: In flow cytometry, cells or beads pass a laser one at a time.
Test [2] addresses Integrin beta-1 (Homo sapiens) + Integrin alpha-4 (Homo sapiens) (UniProt P13612+P05556). The test is described as follows: inhibition of HUTS-21 binding to VLA-4, pilot screen, VLA-4 allosteric modulator project, U937 cells, HUTS-21 mAb, flow cytometry, validation set (AID 2674;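 active = inhibition above 50%, about 3 SD of the validation set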;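 also: antibody binding induced by the VLA-4 ligand LDV present at three times its Kd; 0% = LDV ligand with antibody and no compound and 100% = antibody without LDV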). Particulars: HUTS-21 LIBS mAb binding, at 6.7 µM, stronger effect = higher value, binding induced by LDV ligand.

The nature of test [3]: superoxide lowering in aged yeast cells, pilot screen, validation compound set (AID 2706;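 active = superoxide response below 65% of plate, a cut near 3 SD across the whole screen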;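 also: yeast exposed to compound for one week at 30 degrees C before staining; 100% = mean of all compound wells on the same plate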). Particulars: S. cerevisiae aging, superoxide DHE fluorescence; at 10 µM, stronger effect = lower value.
Test [4] deals with Beta-adrenergic receptor kinase 1 (Homo sapiens) (UniProt P25098). The test is described as follows: GRK2 binders displacing RNA aptamer, biochemical, validation, human GRK2, bead flow cytometry (AID 488806;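 active = aptamer binding inhibition above 30%, about 3 SD of noise from non-fluorescent compounds; inactive = inhibition at or below 30%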). Particulars: bead-bound GRK2, FAM-aptamer displacement, at 10 µM, stronger effect = higher value.
Test [5] addresses Beta-2 adrenergic receptor (Homo sapiens) (UniProt P07550). The test is described as follows: beta2AR agonists driving receptor internalization, pilot screen, cell-based, FAP fluorogen, flow cytometry, validation set (AID 504459;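 active = percent response above 42, roughly 3 SD of non-fluorescent test compounds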;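 also: agonist-driven loss of surface beta2AR via internalization measured by FAP dye flow cytometry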). Conditions: Am2.2-beta2AR cells, FAP surface receptor flow cytometry; at 10 µM; stronger effect = higher value.
Test [6] addresses AP-2 complex subunit beta (Homo sapiens) (UniProt P63010). The test is described as follows: inhibitors of arrestin peptide binding to AP2, pilot screen, biochemical, validation set, GST-AP2 beads, flow cytometry (AID 504541;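 active = inhibition above 54%, about 3 SD of non-fluorescent compounds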;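 also: AP2 carries R879A mutation and is captured from E. coli lysate; bead-bound FITC arrestin peptide fluorescence measuring arrestin peptide binding to AP2; 0% = DMSO wells and 100% = excess unlabeled arrestin peptide control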). Conditions: FITC arrestin peptide, at 10 µM, stronger effect = higher value, AP2 beta2 appendage fragment, R879A mutant.
Test [7] is described as follows: yeast V-ATPase proton transport modulators, S. cerevisiae, pHLuorin, HTS validation (AID 504600; in the data active = response above about 15%;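 also: plate controls were DMSO for no effect and reference compound for full effect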). Conditions: S. cerevisiae pHLuorin cytosolic pH, at 10 µM, stronger effect = higher value.
For test [8], the system named is anti-desmoglein-3 scFv antibody binding to human DSG3. The test is described as follows: inhibitors of anti-DSG3 scFv binding to DSG3, pilot screen, biochemical, validation compound set, bead-based, flow cytometry (AID 588368;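 active = binding below the plate cutoff, the plate median minus 3 SD, with a reading above zero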;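 also: signal is the median channel fluorescence of bead-bound GFP antibody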). Conditions: Protein G beads, DSG3-Fc, scFv-GFP binding, at 10 µM, stronger effect = lower value.
A short description of test [9]: inhibitors of fungal efflux pumps CDR1, CDR2, MDR1, pilot screen, validation compound set, multiplex, phenotypic (AID 588506;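 active = efflux inhibition above 0.42, the validation set average plus 4 SD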;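 also: Nile Red retained in cells so higher fluorescence means more efflux inhibition; 0 = negative control wells and 1 = enniatin B 25 µM full block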). Conditions: S. cerevisiae pump-expressing triplex, Nile Red efflux flow cytometry; at 10 µM; stronger effect = higher value; the pumps come from Candida albicans.
Test [10] concerns the target ATP-binding cassette sub-family B member 6 (Homo sapiens) (UniProt Q9NP58). The test is described as follows: ABCB6 transporter inhibitors, pilot screen, K562-ABCB6 cells, flow cytometry, validation set (AID 588550).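 Also: 0% = DMSO wells and 100% = benzethonium chloride 70 µM positive control.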 Conditions: K562-ABCB6 porphyrin accumulation, 1 h, at 10 µM, stronger effect = higher value.
Test [11] is described as follows: promoters of myeloid differentiation in arrested cells, primary screen, cell-based, GFP/MAC1 double positive, flow cytometry, validation set (AID 588685;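 active = differentiation response of at least 50%, scaled between solvent and reference control, from cells with both markers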;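 also: compound exposure lasts four days before antibody staining and flow analysis; 0% = DMSO wells and 100% = 5 µM fulvestrant positive control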). Particulars: ER-HoxA9 marrow cells, stronger effect = higher value, normalized: vehicle 0, fulvestrant 100.

SMILES strings stand for the structures. Activity calls are given as the source filed them.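 The calls were made as follows, unless noted: active = inhibition above the screen-wide mean plus 3 SD, about 51%; inactive = the rest.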

Chain of AP-2 complex subunit beta (Homo sapiens) (P63010 whole entry, looked up, the tested form may be a part, one chain of several): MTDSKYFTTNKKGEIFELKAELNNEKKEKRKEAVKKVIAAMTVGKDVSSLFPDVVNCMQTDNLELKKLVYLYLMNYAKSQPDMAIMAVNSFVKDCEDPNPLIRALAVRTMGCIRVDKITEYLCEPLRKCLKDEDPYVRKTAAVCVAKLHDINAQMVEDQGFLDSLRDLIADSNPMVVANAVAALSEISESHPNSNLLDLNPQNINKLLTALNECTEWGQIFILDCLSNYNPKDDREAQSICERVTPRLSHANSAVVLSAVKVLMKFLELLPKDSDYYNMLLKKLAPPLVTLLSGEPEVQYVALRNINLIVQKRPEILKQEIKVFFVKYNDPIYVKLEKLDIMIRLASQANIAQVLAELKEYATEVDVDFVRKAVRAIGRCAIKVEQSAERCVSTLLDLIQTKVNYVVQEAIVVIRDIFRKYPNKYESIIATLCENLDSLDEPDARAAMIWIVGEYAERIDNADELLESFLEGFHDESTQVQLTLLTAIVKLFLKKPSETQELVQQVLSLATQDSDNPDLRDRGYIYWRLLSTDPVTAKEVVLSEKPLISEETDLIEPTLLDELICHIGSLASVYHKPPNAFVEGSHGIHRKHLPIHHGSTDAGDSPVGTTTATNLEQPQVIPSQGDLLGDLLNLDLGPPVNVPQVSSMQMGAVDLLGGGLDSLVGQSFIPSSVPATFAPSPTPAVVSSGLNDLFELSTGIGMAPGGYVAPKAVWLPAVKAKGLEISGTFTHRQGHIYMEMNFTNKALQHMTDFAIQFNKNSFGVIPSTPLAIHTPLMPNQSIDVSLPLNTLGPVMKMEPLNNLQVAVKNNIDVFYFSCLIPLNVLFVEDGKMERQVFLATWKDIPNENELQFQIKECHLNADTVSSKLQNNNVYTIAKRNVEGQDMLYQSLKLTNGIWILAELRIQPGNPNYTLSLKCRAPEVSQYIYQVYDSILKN
Chain of ATP-binding cassette sub-family B member 6 (Homo sapiens) (Q9NP58 whole entry, looked up): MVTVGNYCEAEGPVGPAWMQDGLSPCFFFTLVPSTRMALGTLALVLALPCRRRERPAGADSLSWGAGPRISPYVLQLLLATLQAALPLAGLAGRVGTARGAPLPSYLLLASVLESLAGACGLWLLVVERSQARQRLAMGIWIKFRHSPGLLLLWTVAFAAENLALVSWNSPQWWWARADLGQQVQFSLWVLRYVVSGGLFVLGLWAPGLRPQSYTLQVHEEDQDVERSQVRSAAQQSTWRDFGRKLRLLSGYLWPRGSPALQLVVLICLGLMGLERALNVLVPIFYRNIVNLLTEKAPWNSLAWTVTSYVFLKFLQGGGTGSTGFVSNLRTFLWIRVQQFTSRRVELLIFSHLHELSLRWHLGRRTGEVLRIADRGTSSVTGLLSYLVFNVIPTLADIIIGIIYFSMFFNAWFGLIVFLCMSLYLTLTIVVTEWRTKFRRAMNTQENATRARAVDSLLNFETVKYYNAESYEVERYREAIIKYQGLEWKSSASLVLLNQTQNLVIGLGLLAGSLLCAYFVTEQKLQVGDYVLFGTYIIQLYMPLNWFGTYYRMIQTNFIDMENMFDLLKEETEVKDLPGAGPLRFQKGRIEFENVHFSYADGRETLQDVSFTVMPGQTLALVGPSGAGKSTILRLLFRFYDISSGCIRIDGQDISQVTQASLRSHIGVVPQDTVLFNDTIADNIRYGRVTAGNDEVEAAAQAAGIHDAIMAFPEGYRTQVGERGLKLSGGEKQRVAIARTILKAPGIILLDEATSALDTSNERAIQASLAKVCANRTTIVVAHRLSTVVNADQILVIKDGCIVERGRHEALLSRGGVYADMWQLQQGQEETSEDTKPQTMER
Chain of Beta-2 adrenergic receptor (Homo sapiens) (P07550 whole entry, looked up): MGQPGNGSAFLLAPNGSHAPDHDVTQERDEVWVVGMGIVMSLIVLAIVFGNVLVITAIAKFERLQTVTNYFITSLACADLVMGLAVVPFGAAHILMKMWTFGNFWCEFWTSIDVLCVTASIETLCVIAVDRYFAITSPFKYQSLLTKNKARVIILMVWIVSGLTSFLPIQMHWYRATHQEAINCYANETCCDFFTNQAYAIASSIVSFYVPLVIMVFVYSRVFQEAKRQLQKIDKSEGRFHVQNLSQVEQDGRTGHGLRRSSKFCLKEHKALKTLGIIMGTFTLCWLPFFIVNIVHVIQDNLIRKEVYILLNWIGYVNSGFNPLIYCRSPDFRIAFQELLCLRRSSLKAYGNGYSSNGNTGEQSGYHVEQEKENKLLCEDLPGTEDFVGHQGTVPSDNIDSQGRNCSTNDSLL
Chain of Integrin beta-1 (Homo sapiens) + Integrin alpha-4 (Homo sapiens) (P05556 whole entry, looked up): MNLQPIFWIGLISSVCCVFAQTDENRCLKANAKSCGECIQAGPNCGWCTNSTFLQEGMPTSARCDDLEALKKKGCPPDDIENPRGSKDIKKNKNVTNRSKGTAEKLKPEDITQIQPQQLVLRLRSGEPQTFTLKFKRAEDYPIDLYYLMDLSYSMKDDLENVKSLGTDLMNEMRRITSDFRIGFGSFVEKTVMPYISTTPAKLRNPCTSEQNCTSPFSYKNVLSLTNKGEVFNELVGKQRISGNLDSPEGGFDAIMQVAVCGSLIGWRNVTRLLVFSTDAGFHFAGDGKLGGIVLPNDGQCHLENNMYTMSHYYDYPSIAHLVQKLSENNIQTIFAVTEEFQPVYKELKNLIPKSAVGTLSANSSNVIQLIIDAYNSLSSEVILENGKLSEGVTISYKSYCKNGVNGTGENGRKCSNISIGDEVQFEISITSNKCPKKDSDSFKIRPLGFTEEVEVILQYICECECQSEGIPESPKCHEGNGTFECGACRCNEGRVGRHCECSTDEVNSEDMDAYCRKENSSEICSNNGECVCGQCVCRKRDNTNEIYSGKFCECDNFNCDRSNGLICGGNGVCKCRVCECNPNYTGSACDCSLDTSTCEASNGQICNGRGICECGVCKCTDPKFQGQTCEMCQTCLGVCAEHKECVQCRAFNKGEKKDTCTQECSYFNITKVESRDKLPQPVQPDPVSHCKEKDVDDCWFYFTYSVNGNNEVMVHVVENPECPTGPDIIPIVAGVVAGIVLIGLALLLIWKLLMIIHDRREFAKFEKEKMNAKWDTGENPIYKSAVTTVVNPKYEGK
Chain of Integrin beta-1 (Homo sapiens) + Integrin alpha-4 (Homo sapiens) (P13612 whole entry, looked up): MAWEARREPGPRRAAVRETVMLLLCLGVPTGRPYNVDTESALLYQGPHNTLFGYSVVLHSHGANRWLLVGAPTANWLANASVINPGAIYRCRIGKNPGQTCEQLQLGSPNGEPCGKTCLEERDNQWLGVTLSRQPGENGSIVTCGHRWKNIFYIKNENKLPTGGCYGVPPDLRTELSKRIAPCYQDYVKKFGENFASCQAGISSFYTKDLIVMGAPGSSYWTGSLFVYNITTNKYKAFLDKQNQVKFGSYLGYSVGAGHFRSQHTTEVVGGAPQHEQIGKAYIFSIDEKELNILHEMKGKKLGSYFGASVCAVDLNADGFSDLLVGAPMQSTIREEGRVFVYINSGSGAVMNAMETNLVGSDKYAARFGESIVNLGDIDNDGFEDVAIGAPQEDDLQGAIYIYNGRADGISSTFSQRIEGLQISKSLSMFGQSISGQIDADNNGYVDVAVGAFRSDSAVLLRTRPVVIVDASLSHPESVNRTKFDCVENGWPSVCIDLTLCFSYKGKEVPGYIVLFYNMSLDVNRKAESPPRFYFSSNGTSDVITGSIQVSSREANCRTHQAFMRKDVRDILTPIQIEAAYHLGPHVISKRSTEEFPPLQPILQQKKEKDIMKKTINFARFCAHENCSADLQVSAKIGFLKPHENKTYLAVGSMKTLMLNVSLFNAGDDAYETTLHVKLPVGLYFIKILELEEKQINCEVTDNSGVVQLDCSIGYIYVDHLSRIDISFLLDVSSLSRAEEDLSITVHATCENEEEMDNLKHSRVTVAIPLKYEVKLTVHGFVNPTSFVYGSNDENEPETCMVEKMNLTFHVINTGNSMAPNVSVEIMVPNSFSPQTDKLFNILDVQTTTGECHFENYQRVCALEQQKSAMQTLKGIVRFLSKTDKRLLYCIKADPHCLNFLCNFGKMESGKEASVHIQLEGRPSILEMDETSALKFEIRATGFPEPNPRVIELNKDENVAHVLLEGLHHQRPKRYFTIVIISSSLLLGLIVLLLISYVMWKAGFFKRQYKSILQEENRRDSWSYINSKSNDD
Chain of Beta-adrenergic receptor kinase 1 (Homo sapiens) (P25098 whole entry, looked up): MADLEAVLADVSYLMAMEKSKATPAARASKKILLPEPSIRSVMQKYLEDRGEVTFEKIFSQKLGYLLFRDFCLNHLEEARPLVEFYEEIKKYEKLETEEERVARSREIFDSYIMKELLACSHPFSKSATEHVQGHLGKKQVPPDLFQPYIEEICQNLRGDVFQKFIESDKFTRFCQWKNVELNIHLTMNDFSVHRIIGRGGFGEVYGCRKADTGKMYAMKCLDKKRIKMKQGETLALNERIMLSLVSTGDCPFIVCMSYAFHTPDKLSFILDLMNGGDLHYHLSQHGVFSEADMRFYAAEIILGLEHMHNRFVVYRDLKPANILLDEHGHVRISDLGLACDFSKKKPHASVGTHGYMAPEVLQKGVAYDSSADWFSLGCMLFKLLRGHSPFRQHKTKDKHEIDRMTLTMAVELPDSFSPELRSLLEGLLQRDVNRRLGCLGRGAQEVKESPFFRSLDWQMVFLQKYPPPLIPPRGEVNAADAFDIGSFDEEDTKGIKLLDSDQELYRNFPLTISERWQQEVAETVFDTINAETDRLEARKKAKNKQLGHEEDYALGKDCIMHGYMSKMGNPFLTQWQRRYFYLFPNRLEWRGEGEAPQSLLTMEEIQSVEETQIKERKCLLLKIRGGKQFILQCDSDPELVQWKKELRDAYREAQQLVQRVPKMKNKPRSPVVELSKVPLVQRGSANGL

As usually defined, the inhibition is the relative decrease from the control value, in per cent. As to `COc1ccc(N2C(=O)C3CCCN3C2=O)cc1` (stereo not given), in [1], the double positive events was 61.6%. In addition, the vesicle binding response in test [1] is 146% (inactive). In addition, the inhibition in test [2] is -1.79% (inactive); in test [6] it was 9.15% (inactive); in test [10] it was 7% (inactive). Moreover, in test [3], the superoxide response (% of plate) is 98.7% (inactive). The aptamer binding inhibition in test [4] was -1% (inactive). Besides, the response in test [5] is 7.47% (inactive); in test [7], 1.78% (inactive). Besides, in [8], the binding (% of control) was 102% (inactive). Moreover, the efflux inhibition (fraction of control) in test [9] was 0.12 (inactive). Also, in test [11], the differentiation response is 2.4% (inactive).

`Cn1c(=O)c2c(nc(SCCN3CCCCC3)n2C)n(C)c1=O`: the double positive events in [1] was 61.5%. Further, in [1], the vesicle binding response is 176% (inactive). The figures for the inhibition in test [2], in [6] and in test [10] were -0.27% (inactive), -6.3% (inactive) and -2% (inactive), respectively. For the same compound, the superoxide response (% of plate) in [3] was 85.5% (inactive). For the same compound, the aptamer binding inhibition in test [4] was -3% (inactive). Further, the response is -25.4% (inactive) in test [5] and 1.6% (inactive) in test [7]. In addition, the binding (% of control) in test [8] is 110% (inactive). Further, in test [9], the efflux inhibition (fraction of control) was -0.13 (inactive). Also, in [11], the differentiation response was -11.9% (inactive).

In test [1], `COc1cc(/C=C(\C#N)C(=O)N2CCc3ccccc32)ccc1O` gave a double positive events of 64.1%. In addition, the vesicle binding response in test [1] was 273% (inactive). The inhibition in test [2] is -88.6% (inactive); in test [6], -7.55% (inactive); in [10] it was -41% (inactive). The superoxide response (% of plate) in [3] was 98.9% (inactive). Further, the aptamer binding inhibition in test [4] is -1% (inactive). The response in [5] is 0.72% (inactive); in [7], 1.46% (inactive). Further, the binding (% of control) in [8] is 105% (inactive). In addition, the efflux inhibition (fraction of control) in test [9] was 0.19 (inactive). Moreover, in [11], the differentiation response is 2.46% (inactive).

`CCC(=O)c1ccc(O)cc1` had a double positive events in test [1] of 72%. Besides, the vesicle binding response in test [1] is 882% (inactive). The inhibition in [2] was -6.68% (inactive); in [6], -11.7% (inactive); in test [10], 19% (inactive). The superoxide response (% of plate) in test [3] was 87.9% (inactive). Further, the aptamer binding inhibition in test [4] is 3% (inactive). For the same compound, the response in test [5] is -7.88% (inactive); in test [7], 3.37% (inactive). Further, the binding (% of control) in test [8] was 94.5% (inactive). Further, the efflux inhibition (fraction of control) in [9] was -0.14 (inactive). The differentiation response in test [11] is 10% (inactive).

`COc1cc(C(=O)OCCCN(C)C)cc(OC)c1OC` returned a double positive events in [1] of 60.1%. In addition, the vesicle binding response in test [1] was 180% (inactive). The inhibition in test [2] is 21.9% (inactive); in test [6], 4.79% (inactive); in test [10], -1% (inactive). The superoxide response (% of plate) in test [3] is 93.6% (inactive). The aptamer binding inhibition in test [4] is -2% (inactive). Moreover, the response in [5] is -28.8% (inactive); in test [7] it was 1.07% (inactive). In addition, in test [8], the binding (% of control) was 108% (inactive). Further, the efflux inhibition (fraction of control) in [9] is -0.09 (inactive). Besides, the differentiation response in test [11] is -4.99% (inactive).

In test [1], `C=C(CC)C(=O)c1ccc(OCC(=O)O)c(Cl)c1Cl` registered a double positive events of 52.1%. Also, the vesicle binding response in [1] is 105% (inactive). The inhibition in test [2] is -4.21% (inactive); in test [6], -9.01% (inactive); in [10], -92% (inactive). In addition, in [3], the superoxide response (% of plate) was 98.5% (inactive). The aptamer binding inhibition in [4] was 2% (inactive). In addition, the results for the response in test [5] and in test [7] were 14.6% (inactive) and 1.56% (inactive), respectively. Further, the binding (% of control) in test [8] is 108% (inactive). The efflux inhibition (fraction of control) in test [9] is -0.38 (inactive). The differentiation response in test [11] is 1.64% (inactive).

On to `CCS(=O)(=O)Nc1cc(OC)c(OC)cc1Cc1nccc2cc(OC)c(OC)cc12`, for which the double positive events in test [1] was 57.8%. Moreover, the vesicle binding response in test [1] is 90.7% (inactive). In addition, the results for the inhibition in test [2], in [6] and in test [10] were -9.63% (inactive), -7.26% (inactive) and 0% (inactive), respectively. In addition, the superoxide response (% of plate) in test [3] was 93.2% (inactive). Moreover, the aptamer binding inhibition in [4] was -1% (inactive). Also, the response in test [5] was -40% (inactive); in test [7], 4.6% (inactive). Besides, the binding (% of control) in test [8] is 106% (inactive). Further, the efflux inhibition (fraction of control) in test [9] is 0.08 (inactive). The differentiation response in test [11] was -5.97% (inactive).

Consider `Cn1c(=O)[nH]c(=O)c2c1nc(Br)n2CCCO`, for which the double positive events in [1] is 64.5%. In [1], the vesicle binding response is 261% (inactive). Also, the inhibition in [2] was 6.29% (inactive); in test [6], 7.12% (inactive); in [10], 8% (inactive). In test [3], the superoxide response (% of plate) was 90.2% (inactive). Besides, in test [4], the aptamer binding inhibition was 0% (inactive). Besides, the response in test [7] is 0.07% (inactive). For the same compound, the binding (% of control) in test [8] is 109% (inactive). The efflux inhibition (fraction of control) in test [9] was -0.01 (inactive). Moreover, the differentiation response in [11] is -24.4% (inactive).

`c1ccc2c(CC3=NCCN3)cccc2c1` came in with a double positive events in [1] of 49.4%. Besides, the vesicle binding response in test [1] was 192% (inactive). Also, the inhibition is 11.9% (inactive) in [2], -1.38% (inactive) in test [6] and 11% (inactive) in [10]. In addition, the superoxide response (% of plate) in [3] was 99% (inactive). Besides, the aptamer binding inhibition in [4] was 1% (inactive). For the same compound, the response in test [7] is 1.28% (inactive). Besides, the binding (% of control) in test [8] was 96.2% (inactive). In [9], the efflux inhibition (fraction of control) is -0.16 (inactive). In addition, the differentiation response in test [11] was 7.87% (inactive).

The compound `COc1ccc(C(=O)NC(=O)NC2(C(Cl)(Cl)Cl)OCCO2)cc1` yielded a double positive events in [1] of 60.6%. The vesicle binding response in test [1] was 214% (inactive). The inhibition in test [2] was -21.6% (inactive); in test [6], 13.5% (inactive); in [10] it was 9% (inactive). Further, the superoxide response (% of plate) in test [3] is 86.9% (inactive). Further, the aptamer binding inhibition in [4] is 4% (inactive). The response in test [5] was -20.1% (inactive); in [7], -0.88% (inactive). The binding (% of control) in test [8] is 94.7% (inactive). Moreover, in [9], the efflux inhibition (fraction of control) was 0.12 (inactive). Also, the differentiation response in [11] is -2.03% (inactive).

In [1], `CC(=O)O[C@]1(C(C)=O)CC[C@H]2[C@@H]3C=C(C)C4=CC(=O)CC[C@]4(C)[C@H]3CC[C@@]21C` came in with a double positive events of 65.3%. Moreover, the vesicle binding response in [1] was 252% (inactive). For the same compound, the inhibition in [2] was -0.27% (inactive); in test [6], 1.74% (inactive); in test [10], -2% (inactive). Besides, in test [3], the superoxide response (% of plate) is 95.9% (inactive). Also, in [4], the aptamer binding inhibition is 3% (inactive). Moreover, the response was -24.4% (inactive) in test [5] and -0.81% (inactive) in [7]. Moreover, the binding (% of control) in [8] is 101% (inactive). For the same compound, the efflux inhibition (fraction of control) in [9] is 0.29 (inactive). For the same compound, in test [11], the differentiation response is 7.82% (inactive).
